# Assay results published in the supplement of paper PMC12067093, “Discovery and optimisation of a covalent ligand for TRIM25 and its application to targeted protein ubiquitination” (Chemical Science, 2025).
# About 21,000 targets were measured; listed, in parts, are those with the largest changes and a random draw of the rest.
# Target: DDX39B_Q13838_165_NCPHIVVGTPGR (UniProt Q13838)
# Assay: probe-labelled cysteine peptide fold change vs DMSO (competition) (log2 fold change); higher = less target engagement (more negative = stronger competition)
# Settings: THP-1, incubation time: 4 h
# 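Note: competitive profiling in live THP-1 cells: cysteine peptides tagged with an iodoacetamide desthiobiotin (IA-DTB) probe, intensity after compound treatment relative to DMSO-treated cells.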
# Chain of UniProt Q13838 (Q13838 whole entry, looked up): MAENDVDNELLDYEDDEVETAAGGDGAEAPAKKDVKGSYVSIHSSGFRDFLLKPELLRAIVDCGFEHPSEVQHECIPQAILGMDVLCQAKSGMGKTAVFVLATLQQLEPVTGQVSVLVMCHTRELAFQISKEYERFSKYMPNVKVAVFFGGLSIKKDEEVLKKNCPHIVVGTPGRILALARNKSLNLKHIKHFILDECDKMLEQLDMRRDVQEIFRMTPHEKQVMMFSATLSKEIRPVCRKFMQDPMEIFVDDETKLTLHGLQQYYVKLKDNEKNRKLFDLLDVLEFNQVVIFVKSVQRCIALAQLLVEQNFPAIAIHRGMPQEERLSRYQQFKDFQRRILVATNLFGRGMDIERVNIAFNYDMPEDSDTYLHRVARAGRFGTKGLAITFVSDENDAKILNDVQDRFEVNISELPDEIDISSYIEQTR
smiles,measurement,setting,value
Cc1cc(C(=O)N2CCCN(C(=O)CCl)CC2)ccc1-c1ccccc1 [compound 10],probe-labelled cysteine peptide fold change,10 µM,0.0169
same,probe-labelled cysteine peptide fold change,50 µM,0.0264
